Screening data from PubChem BioAssay.
MEKK3 PB1 HTS – raises or lowers MEK5 binding to the human MEKK3 PB1 domain | actives 1.4% (n = 290,000) | binding response (% of control), % at 10 µM | Q99759 | bead-based flow cytometry, Alexa488-MEK5 binding to MEKK3; actives lie on both sides; 0 = blocked by unlabeled MEK5, 100 = vehicle | AID 1529;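 active = binding response more than 3 SD above or below the average of its plate-row segment, actives on both sides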;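 note: Alexa488 bead fluorescence after subtracting the streptavidin-only scavenger bead signal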
GRK2 inh – blocks RNA aptamer binding to human GRK2 | P25098 | bead flow cytometry, FAM-aptamer displacement from GRK2 | actives 0.59% (n = 330,000) | inhibition of aptamer binding, % at 10 µM | AID 488847;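 active = inhibition of aptamer binding above 40%, roughly 3 SD of noise, on plates passing a quality check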;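 note: median bead fluorescence of bound FAM aptamer so fluorescent compounds give negative values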
Target sequence (P25098 whole entry, looked up): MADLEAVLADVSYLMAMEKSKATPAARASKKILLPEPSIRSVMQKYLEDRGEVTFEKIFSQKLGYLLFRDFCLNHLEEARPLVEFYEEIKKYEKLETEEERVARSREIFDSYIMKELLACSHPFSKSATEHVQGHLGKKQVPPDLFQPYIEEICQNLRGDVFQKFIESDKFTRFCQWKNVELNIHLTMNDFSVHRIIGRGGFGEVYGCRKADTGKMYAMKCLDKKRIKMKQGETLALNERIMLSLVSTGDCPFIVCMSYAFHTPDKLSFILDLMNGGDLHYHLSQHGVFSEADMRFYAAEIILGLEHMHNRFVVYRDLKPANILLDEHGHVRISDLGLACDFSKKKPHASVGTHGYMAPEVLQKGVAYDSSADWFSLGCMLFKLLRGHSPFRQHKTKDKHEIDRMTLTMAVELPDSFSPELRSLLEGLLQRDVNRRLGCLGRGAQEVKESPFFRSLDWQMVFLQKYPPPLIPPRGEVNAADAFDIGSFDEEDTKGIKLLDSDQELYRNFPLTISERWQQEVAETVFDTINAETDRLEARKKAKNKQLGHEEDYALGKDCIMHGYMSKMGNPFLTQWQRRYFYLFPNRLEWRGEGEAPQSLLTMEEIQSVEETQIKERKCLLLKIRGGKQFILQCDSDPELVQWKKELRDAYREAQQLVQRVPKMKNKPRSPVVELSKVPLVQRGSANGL
MEKK2 WT-MEK5 – raises or lowers MEK5 binding to wildtype human MEKK2 PB1 domain | Q9Y2U5 | actives 1.1% (n = 290,000) | binding response (% of control), % at 10 µM | bead flow cytometry, Alexa488-MEK5 binding to MEKK2 WT; actives lie on both sides; in the data active = binding response below about 67% or above about 130%
MEKK2mut PB1 HTS – signal of MEK5 binding to mutant human MEKK2 PB1 domain; percent response, % at 10 µM; actives 0.35% (n = 290,000); bead flow cytometry, Alexa488-MEK5 binding to MEKK2 mutant; AID 1530; in the data active = percent response above about 24%, passing the limit was not always enough
MEKK2wt confirm – raises or lowers MEK5 binding to wildtype human MEKK2, retest. shares compounds with MEKK3 PB1 HTS. bead flow cytometry, Alexa488-MEK5 binding to MEKK2 WT; actives lie on both sides. binding response (% of control), % at 10 µM. actives 2.4% (n = 5,900). AID 1892; in the data active = binding response below about 16% or above about 210%; inactive = in between
MEKK2mut-MEK5 – signal of MEK5 binding to mutant human MEKK2, retest; shares compounds with MEKK3 PB1 HTS; bead flow cytometry, Alexa488-MEK5 binding to MEKK2 mutant; percent response, % at 10 µM; actives 2% (n = 5,900); AID 1893; in the data active = percent response mostly above about 71%, no sharp cut-off; inactive = mostly below about 38%;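 note: higher means compound restores mutant binding toward wildtype level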
MEKK3-MEK5 inh – MEKK3-MEK5 PB1 inhibition, single concentration confirmation. binding response (% of control), % at 10 µM. bead flow cytometry, Alexa488-MEK5 binding to MEKK3; hits give low values. shares compounds with MEKK3 PB1 HTS. actives 1.8% (n = 5,900). AID 1894;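 active = binding response below 72% of control, or above a set upper limit, though filed actives all read lower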;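 note: 100% = DMSO only wells and 0% = binding blocked by excess unlabeled MEK5; lower values mean stronger disruption of MEK5 binding to MEKK3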
An asterisk follows results filed as active; [ ] = remark or other dose. Compounds with a hit are over-represented: about 2.5% of the library has one in this group of screens.

CN(C)S(=O)(=O)c1ccc(S(=O)(=O)NCCN2CCOCC2)cc1 was read as MEKK3 PB1 HTS 102.0, GRK2 inh 3.0, MEKK2 WT-MEK5 102.0 and MEKK2mut PB1 HTS 0.0.
COc1ccc2c(c1)cc(C(=O)N/N=C/c1c(O)c(C(=O)O)cc3ccccc13)n2C was read as MEKK3 PB1 HTS 106.0, GRK2 inh 0.0, MEKK2 WT-MEK5 103.0 and MEKK2mut PB1 HTS 0.0.
Screening Cc1nn(CCC(N)=S)c2nc(-c3cccs3)cc(C(F)(F)F)c12 returned MEKK3 PB1 HTS 151.0*, GRK2 inh 12.0, MEKK2 WT-MEK5 104.0, MEKK2mut PB1 HTS 0.0, MEKK2wt confirm 105.0, MEKK2mut-MEK5 8.0 and MEKK3-MEK5 inh 104.0.
CCN1C(=O)C(CC(=O)Nc2ccc(OC)cc2)N(CCc2ccc(OC)cc2)C1=S (stereo not drawn) was read as MEKK3 PB1 HTS 108.0, GRK2 inh 1.0, MEKK2 WT-MEK5 99.0 and MEKK2mut PB1 HTS -1.0.
Screening CCN(CC(=O)Nc1c(F)cccc1F)C(=O)COc1ccc2c(C)cc(=O)oc2c1 returned MEKK3 PB1 HTS 41.0*[inhibitor], GRK2 inh 0.0, MEKK2 WT-MEK5 44.0*[inhibitor], MEKK2mut PB1 HTS -14.0, MEKK2wt confirm 96.0, MEKK2mut-MEK5 -6.0 and MEKK3-MEK5 inh 100.0.
Screening O=C(c1cc2c(s1)CCCC2)N1CCN(S(=O)(=O)c2ccccc2C(F)(F)F)CC1 returned MEKK3 PB1 HTS 97.0, GRK2 inh 0.0, MEKK2 WT-MEK5 99.0 and MEKK2mut PB1 HTS -2.0.
C#CCOCCOCCOCCNc1nc(N2CCN(C(=O)[C@H]([C@@H](C)CC)n3cc([C@@H](N)CO)nn3)CC2)nc(N2CCN(C(=O)[C@H](Cc3cc4ccccc4[nH]3)n3cc([C@@H](N)Cc4ccc(O)cc4)nn3)CC2)n1 was read as MEKK3 PB1 HTS 100.0, GRK2 inh 0.0, MEKK2 WT-MEK5 155.0*, MEKK2mut PB1 HTS 4.0, MEKK2wt confirm 231.0*, MEKK2mut-MEK5 114.0* and MEKK3-MEK5 inh 107.0.
Cc1cccc(NC(=O)CCSc2ccccc2)c1C was read as MEKK3 PB1 HTS 85.0, GRK2 inh 2.0, MEKK2 WT-MEK5 82.0 and MEKK2mut PB1 HTS -13.0.
Screening O=C1c2cccc3c(N4CCCCC4)ccc(c23)C(=O)N1c1ccccn1 returned MEKK3 PB1 HTS 96.0, GRK2 inh 0.0, MEKK2 WT-MEK5 94.0 and MEKK2mut PB1 HTS -2.0.
O=C(Nc1ccc(F)cc1)c1ccc2nsnc2c1 was read as MEKK3 PB1 HTS 91.0, GRK2 inh 0.0, MEKK2 WT-MEK5 96.0 and MEKK2mut PB1 HTS -14.0.
For Cc1cccn2c(=O)c(/C=C(\C#N)C(=O)NC3CCS(=O)(=O)C3)c(N3CCC(C)CC3)nc12 (stereo not drawn) the results were MEKK3 PB1 HTS 131.0*, GRK2 inh 0.0, MEKK2 WT-MEK5 104.0, MEKK2mut PB1 HTS -1.0, MEKK2wt confirm 102.0, MEKK2mut-MEK5 -1.0 and MEKK3-MEK5 inh 105.0.
For Cc1ccc(-c2nn(-c3cc(N4CCNCC4)ccc3[N+](=O)[O-])c(=O)c3ccccc23)cc1 the results were MEKK3 PB1 HTS 99.0, GRK2 inh 0.0, MEKK2 WT-MEK5 145.0*, MEKK2mut PB1 HTS 15.0, MEKK2wt confirm 153.0, MEKK2mut-MEK5 30.0 and MEKK3-MEK5 inh 109.0.
For COc1ccc(/C=N\NC(=O)CNC(=O)C(c2ccccc2)c2ccccc2)cc1[N+](=O)[O-] the results were MEKK3 PB1 HTS 143.0*, GRK2 inh 2.0, MEKK2 WT-MEK5 104.0, MEKK2mut PB1 HTS 0.0, MEKK2wt confirm 98.0, MEKK2mut-MEK5 -6.0 and MEKK3-MEK5 inh 101.0.
OCCN1CCN(CC/C=C2/c3ccccc3Sc3ccc(C(F)(F)F)cc32)CC1 was read as GRK2 inh 0.0.
Screening CCOc1ccc(NC(=O)c2ccc(NC(=O)c3cn4c5c(c(N6CCN(C)CC6)c(F)cc5c3=O)OCC4C)cc2)cc1 (stereo not drawn) returned MEKK3 PB1 HTS 45.0*[inhibitor], GRK2 inh 0.0, MEKK2 WT-MEK5 70.0, MEKK2mut PB1 HTS -8.0, MEKK2wt confirm 181.0, MEKK2mut-MEK5 40.0 and MEKK3-MEK5 inh 85.0.
For O=C(O)CCNC(=O)/C(=C\C=C\c1ccccc1)NC(=O)c1ccccc1 the results were MEKK3 PB1 HTS 134.0*, GRK2 inh 6.0, MEKK2 WT-MEK5 125.0, MEKK2mut PB1 HTS 35.0, MEKK2wt confirm 98.0, MEKK2mut-MEK5 -8.0 and MEKK3-MEK5 inh 99.0.
